# IMPase cell inh: qHTS Assay for Identifying the Cell-Membrane Permeable IMPase Inhibitors. Inositol monophosphatase 1 (Rattus norvegicus), P97697. CHO-M1 cells, IP1 accumulation, HTRF TR-FRET ratio. inhibition (IP1 accumulation), % at 46.1 µM. 120,000 tested, under 10 active; active = well fitted curve in the direction sought with a large enough effect in the signal ratio, not every such curve was filed as active; inconclusive = small, poorly fitted or top-dose-only effect, or a change in a side signal; inactive = no such curve, though single readings can be large or run the other way; the % refers to the signal ratio;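 also: cells stimulated with carbachol in lithium chloride buffer; higher means more IMPase inhibition seen as more IP1 and lower FRET ratio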
# Target sequence (P97697 whole entry, looked up): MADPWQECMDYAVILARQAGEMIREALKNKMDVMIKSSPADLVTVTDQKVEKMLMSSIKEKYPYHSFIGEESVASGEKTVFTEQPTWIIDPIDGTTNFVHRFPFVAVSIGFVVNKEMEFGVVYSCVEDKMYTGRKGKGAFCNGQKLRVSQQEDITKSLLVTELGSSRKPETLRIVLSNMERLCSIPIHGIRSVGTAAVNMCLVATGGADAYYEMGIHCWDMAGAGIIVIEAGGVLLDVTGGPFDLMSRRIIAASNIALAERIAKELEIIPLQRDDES
#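 CHO-M1, 2000 cells/well, cultured 16–30 h; cpd up to 46 uM; carbachol (50 uM solution, stimulation buffer w/ 50 mM LiCl, pH 7.4), 30 min 37C; IP-One TR-FRET, 10 min RT; Ex 320/Em 665, 620; Hill-fit AC50.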
# PNC assembly inh: High Content Assay for Compounds that inhibit the Assembly of the Perinucleolar Compartment; activity change (PNC), negative = inhibition, % at 10 µM; AID 2417, 2010; 140,000 tested, 3.1% active; PC3M PTB-GFP, PNC prevalence imaging, 16 h; hits give low values;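 active = readout at or below -70, meaning at least 70% loss of cells showing the perinucleolar compartment, a nuclear body marking cancer cells; inconclusive = readout between -30 and a set limit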
#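 Read-out is percentage of cells bearing a perinucleolar compartment, from automated 20x imaging of fixed, Hoechst-stained PC3M PTB-GFP cells. Cells were seeded 4 h, then exposed 16 h to compound (23 nl of library stock) in duplicate plates.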
# LMNA splice mod: qHTS Assay for Modulators of Lamin A Splicing | AID 1487, 2009 | Potency, µM (top dose mostly 46.1 µM), usual class: inhibitors | HeLa LMNA splicing GFP/RFP minigene ratio, 48 h | 200,000 tested, 0.01% active; active = well fitted inhibition curve with a large enough effect in the signal ratio, with a control signal flat, not every such curve was filed as active; inconclusive = small, poorly fitted or top-dose-only effect, or effect the other way, or a change in a side signal; the % refers to the signal ratio
#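 Read-out is the ratio of GFP to DsRed2 object intensity, acquired by 488 nm laser-scanning cytometry on HeLa lamin A-EGFP minigene reporter cells. Compound incubation 48 hrs at 37 °C in Opti-MEM with 2% FBS; DMSO 0.5% final.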
# Numbers stand for hits; 0 = inactive; ? = inconclusive; - = no result shown; [ ] = dose if it differs, or a comment. This excerpt belongs to a sample that is enriched for hits.
SMILES,IMPase cell inh,PNC assembly inh,LMNA splice mod
CC(=O)Nc1sc2c(c1C(c1ccc(Cl)cc1)N1CCOCC1)CCCC2 (stereo not given),0,-106,?
COc1ccc(/C=N/Nc2ccccc2)cc1Cn1nc(C)c([N+](=O)[O-])c1C,0,-97.9,0
Cc1ccc(-c2nnc3n2N=C(c2ccc(Br)cc2)CS3)cc1,0,-106,0
CC(C)Cn1c2c(c(O)c(C(=O)Nc3ncccc3O)c1=O)CCCC2,0,-90.9,?
CCN(CC(=O)NC1CCCC1)S(=O)(=O)c1ccc(C)cc1,0,?,0
COc1ccccc1NC(=O)c1ccc(NC(=O)Cc2n[nH]c(=O)c3ccccc23)cc1,-,-,0
COc1cccc(-c2ccc3ncnc(NCCN4CCOCC4)c3c2)c1,-,-,0
CN(C)CCNS(=O)(=O)c1ccc(Cl)cc1,0,-100,0
COCCNC(=O)CS(=O)(=O)Cc1nc(-c2ccc(C)cc2)oc1C,0,?,0
CCSC(C)CC1C/C(=N/O)c2c(CC)noc2C1 (stereo not given),0,-86,0
COC(=O)c1c(NC(=O)c2cccnc2)sc(C(=O)N(C)C)c1C,-,0,0
CCOc1ccc(-c2cc(C(=O)N3CCN(C)CC3)c3ccccc3n2)cc1,0,0,0
CC(CC(=O)NCc1ccc(Cl)cc1)CC1=NS(=O)(=O)c2ccccc2N1 (stereo not given),-,-,0
Oc1c(C(c2ccc(F)cc2)N2CCOCC2)sc2nc(-c3ccco3)nn12 (stereo not given),-,-,0
COc1ccccc1NC(=O)CSc1nnc(-c2ccncc2)o1,0,0,0
COC(=O)N1[C@H](Cc2ccccc2)C=C[C@]1(C)C(=O)NCc1ccccn1,-,0,0
Oc1ccc(/C=N/n2c3ccccc3c3ccccc32)cc1,0,0,0
N#CC12CCCCC1CC1CCCCC1(C#N)N2Cc1cccnc1 (stereo not given),0,-86.6,0
C/C=C/c1ccc(OCCCNC2CCCC2)c(OC)c1,0,?,0
COC(=O)CSc1nnc(CNc2ccc(F)cc2)o1,0,0,0
O=C(N/N=C1\CCc2ccccc21)c1ccccc1O,0,?,0
CCN(CC)Cc1c(O)ccc2c(=O)c(Oc3ccccc3OC)coc12,0,-80,0
CCN1C(=O)c2cccc3c(S(=O)(=O)N(C(=O)c4cccnc4)c4ccc(OC)cc4)ccc1c23,-,?,0
C=C[C@@H]1CN2CC[C@@H]1C[C@@H]2[C@@H](O)c1ccnc2ccc(OC)cc12,0,-,-
CCCSc1nnc2c(n1)OC(c1cccs1)Nc1ccc(Br)cc1-2 (stereo not given),0,-,-
SMILES,IMPase cell inh,PNC assembly inh,LMNA splice mod
Cc1ccc(-c2cc3nc(C)cc(NCc4ccco4)n3n2)cc1,0,-104,0
O=C(Nc1ccc(Cl)cc1)N[C@@H]1c2c(ccc3ccccc23)OC[C@@H]1CO,0,-106,0
CCN(CC)c1ccc2cc(-c3nnc(-c4cccc(Cl)c4)o3)c(=O)oc2c1,0,-,-
COc1cccc(-c2cc(C(=O)N3CCN(C(c4ccccc4)c4ccccc4)CC3)no2)c1,0,?,?
COc1ccc(NC(=O)CSc2nnc(-c3nonc3NC(C)=O)n2-c2ccccc2)cc1,-,-,0
Cc1cc(C)c2nc(NNC(=O)c3ccc(S(=O)(=O)N4CC(C)CC(C)C4)cc3)sc2c1 (stereo not given),-,0,?
CCCC/C(O)=C1\C(=O)CC(C)(C)CC1=Nc1ccccc1OC,0,0,?
COCCOC(=O)c1[nH]c2c(c1C)C(=O)CC(c1ccco1)C2 (stereo not given),0,-95,?
O=c1[nH]c(NCCO)nc2c1C1(CCCCC1)Cc1ccccc1-2,0,0,0
COCCNC(=O)CN1C(=O)c2cccnc2Sc2ccccc21,-,-,0
N#Cc1cccc(NC(=O)CCNS(=O)(=O)c2ccc3c(c2)CCN3C(=O)C2CC2)c1,-,-,0
Cc1c(C(=O)OCc2ccccc2)[nH]c2c1C(=O)CC(c1ccc(C(C)(C)C)cc1)C2 (stereo not given),0,-,-
O=C(COC(=O)c1ccccc1Nc1cccc(C(F)(F)F)c1)NCc1ccco1,0,0,0
O=C(NN1CCN(Cc2ccccc2)CC1)c1ccc(N2CCOCC2)c([N+](=O)[O-])c1,-,-,0
Cc1cc(=O)n2nc(N3CCCC(C(=O)NC(C)c4ccccc4)C3)sc2n1 (stereo not given),0,0,0
CC1CCC/C(=N/NC(=O)c2ccccc2-n2cccc2)C1 (stereo not given),-,-109.0,0
O=C(O)CSc1nnc(CNc2ccccc2Cl)n1-c1ccccc1,0,0,?
COc1ccc(C)cc1NC(=O)Cn1cnc2sc(C)c(S(=O)(=O)N3CCOCC3)c2c1=O,0,-100,0
COc1ccc(-c2cn(-c3ccc(OC)cc3)c3[n+]2-c2ccccc2CC3)cc1,0,-96,?
COc1cc(/C=C/C(=O)OCC(=O)NC(=O)NC23CC4CC(CC(C4)C2)C3)ccc1OCC#N,-,?,0
CCN(C(=O)Nc1ccccc1)c1ccccc1,-,0,0
O=C(COC(=O)c1ccccc1)Nc1cccc(S(=O)(=O)NC2=NCCCCC2)c1,-,0,0
O=C(Nc1nnc(COc2ccc(Cl)cc2)s1)c1ccco1,-,-,0
COc1ccc(S(=O)(=O)Nc2cc(Sc3ncn[nH]3)c(O)c3ccccc23)cc1,0,0,?
Cc1ccc(C(c2sc3nc(-c4ccco4)nn3c2O)N2CCOCC2)cc1 (stereo not given),-,-,0
SMILES,IMPase cell inh,PNC assembly inh,LMNA splice mod
COCCOC(=O)c1[nH]c2c(c1C)C(=O)CC(c1ccc(F)cc1)C2 (stereo not given),0,?,0
CC(C)(C)n1nnnc1C(c1cccnc1)N1CCN(C2CCCCC2)CC1 (stereo not given),0,-84,0
O=C(CCCn1nnc(-c2cccnc2)n1)c1ccc(F)cc1,?,0,?
CN1CCN(c2ncncc2-c2cccnc2)CC1,-,-,0
COC(=O)C(CCSC)NC(=O)c1cc2c(n(-c3ccc(Cl)cc3)c1=O)CCCC2=O (stereo not given),0,-,-
COc1ccc(/C=C/C(=O)c2c(C)nc3ccccn23)cc1,0,0,?
CC1(C)NC(=O)N(CCOCCOc2ccc3ccccc3c2Br)C1=O,0,-111,0
N#CCC(=O)Nc1ncn(Cc2ccccc2Cl)n1,0,-81,0
COC(=O)c1c(NC(=O)c2ccco2)sc(C(=O)N(C)C)c1C,0,-100,0
O=C(NC1CCCCC1)C(c1cccnc1)N(C(=O)c1csnn1)C1CCCC1 (stereo not given),0,-100,0
Cc1ccccc1-n1c(=O)cc(N2CCCCCC2)[nH]c1=O,0,0,0
Cc1oc2ncn(CC(C)C)c(=O)c2c1C(=O)NCCCN(C)Cc1ccccc1,-,-,0
CCOc1ccc(C(=O)Nc2ccc(-c3nc4ccccc4[nH]3)cc2)cc1[N+](=O)[O-],-,-116,0
COc1cccc(/C(C#N)=C/c2c(-c3ccc(Cl)cc3)nc3c(C)cccn23)c1,0,-99,?
COc1ccc(CN(C(=O)c2cnccn2)C(C(=O)Nc2ccc(F)cc2)c2ccccc2)cc1 (stereo not given),0[0.0738 µM],-95.0,0
Clc1ccc2c(c1)[C@H]1OCC[C@H]1[C@@H](c1ccco1)N2,0,0,0
COc1cc(S(C)=O)ccc1-c1nc2ncccc2[nH]1 (stereo not given),0,-,?

# Source: PubChem
